In the library only some 6.9% were active in any assay of this set; here they are far more common.
Vif-A3F inh: blocks the Vif interaction with APOBEC3F | HeLa A3F-eYFP + Vif (tagged APOBEC3F with the HIV-1 protein that degrades it), YFP fluorescence increase | Potency, µM (titrated, usually from 46.1 µM), for inactives: at the highest dose activity, negative = active | 0.2% of 390,000 active; further: potency means the concentration at half of the fitted maximal effect; % of control where 0% means no effect; nearly all actives have a fitted effect of over 65% in size
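Fluorescence increase (Ex 488/Em 500-530) after overnight compound treatment at 37 deg C flags inhibition of Vif-driven A3F-eYFP loss in stable HeLa A3F-eYFP/Vif cells seeded overnight beforehand.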
Giardia kill: kills Giardia lamblia; Giardia lamblia trophozoite viability; activity change, % at 7.66 µM, hits read low; 0.15% of 340,000 active; AID 540267; in the data active means activity change below about -80%; inconclusive means between about -30% and that limit;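 further: parasites exposed to compound for two days anaerobically before the ATP read; on the % scale 0 is the no-effect control and ±100 the full control effect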
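Viability, read as ATP luminescence: trophozoites at 100 cells/well, compound added, 48 hrs anaerobic at 37 deg C, then 15-30 min room-temperature development before reading.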
MCF10A rerep: induces DNA re-replication in MCF 10a normal breast cells. MCF 10A DNA re-replication, Hoechst nuclear intensity, 48 h. Potency, µM (doses to about 46.1 µM), without a hit: at the highest dose activity, positive = re-replication, usual class: activators. 2.9% of 350,000 active; further: potency means the concentration at half of the fitted maximal effect; % of control where 0% means no effect; nearly all actives have a fitted effect of over 50% in size
IL1B secr inh: inhibitors of inflammasome signaling (IL-1 beta secretion); THP-1 LPS/ATP IL-1B secretion, AlphaLISA, 16 h; hits give low values; activity change, % at 57.5 µM; 4.7% of 360,000 active; AID 743279; in the data active means activity change below about -50%; inconclusive means mostly about -30% to -49%; further: on the % scale 0 is the no-effect control and ±100 the full control effect
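Secreted IL-1B measured by AlphaLISA bead assay after 16 h compound exposure of THP-1 cells; compounds (final up to 57.5 uM) added 1 h before LPS (250 ng/mL) and ATP (1.25 mM) stimulation; lower signal means less secretion.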
SW480 rereplic: inducers of DNA re-replication in SW480 colon cancer cells; SW480 DNA re-replication, Hoechst DNA content imaging, 48 h; Potency, µM (highest dose often 46.1 µM), inactives show top-dose re-replication activation, usual class: activators; 1.8% of 340,000 active; AID 624297; further: potency means the concentration at half of the fitted maximal effect; % of control where 0% means no effect; nearly all actives have a fitted effect of over 55% in size
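Cells (250 per well) received 23 nL compound or DMSO by pin tool and were kept 48 hr at 37 C, 5% CO2. Nuclei were then stained with Hoechst for 40 min and scanned for DNA content.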
Vif-APOBEC3G blk: blocks the Vif interaction with human APOBEC3G; Q9HC16; HeLa A3G-eYFP + Vif (tagged APOBEC3G with the HIV-1 protein that degrades it), YFP fluorescence, overnight; Potency, µM (doses to about 46.1 µM), for inactives: top-dose activity, negative = active, hits mostly inhibitors; 0.076% of 410,000 active; AID 602310; further: potency means the concentration at half of the fitted maximal effect; on the % scale 0 is the no-effect control and ±100 the full control effect; nearly all actives have a fitted effect of over 60% in size
Target sequence (Q9HC16 whole entry, looked up): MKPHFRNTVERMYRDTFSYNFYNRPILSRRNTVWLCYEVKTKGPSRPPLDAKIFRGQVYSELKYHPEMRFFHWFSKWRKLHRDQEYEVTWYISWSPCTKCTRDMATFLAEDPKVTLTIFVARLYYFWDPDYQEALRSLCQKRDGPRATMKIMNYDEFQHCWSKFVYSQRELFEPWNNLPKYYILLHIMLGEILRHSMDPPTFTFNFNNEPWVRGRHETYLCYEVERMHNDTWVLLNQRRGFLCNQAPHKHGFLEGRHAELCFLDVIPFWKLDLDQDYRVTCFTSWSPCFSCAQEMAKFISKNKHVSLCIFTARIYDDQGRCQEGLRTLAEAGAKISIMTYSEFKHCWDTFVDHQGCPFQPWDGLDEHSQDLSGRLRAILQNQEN
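HeLa cells stably expressing Vif and C-terminally eYFP-tagged A3G, seeded overnight at 37 deg C, then exposed to compound by pintool overnight at 37 deg C. Rise in yellow fluorescence (Ex 488/Em 500-530, Acumen) marks blocked Vif-driven A3G degradation.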
Active calls of the source: *. Unless noted, the call rests on the fitted dose curve; in most records, active means well fitted curve in the direction sought with a large enough effect; inconclusive means small, poorly fitted or top-dose-only effect, or another doubt; inactive means no such curve, though single readings can be large; an effect the other way counts as inactive or inconclusive.

CC(C)C[C@@H](CN1CCC[C@@H]1CN1C(=S)NC[C@@H]1Cc1ccccc1)N1C[C@H](Cc2ccc(O)cc2)N(CC2CCCCC2)C1=S was read as IL1B secr inh 8 and Vif-APOBEC3G blk 1%.
C=C(C)Cn1c(SCC(=O)c2ccc(OC)cc2)nc2sc3c(c2c1=O)CCCC3 was read as Vif-A3F inh 0% and Vif-APOBEC3G blk -2%.
`Cc1cc(C)c2c(n1)SCCN2C(=O)Nc1ccc(C(=O)Nc2cc(Cl)ccc2C)cc1` gave Vif-A3F inh 0% and Vif-APOBEC3G blk 1%.
Screening Cc1nn(C)c(C)c1NC(=O)COc1ccc(Cl)cc1Br returned Vif-A3F inh 6%, Giardia kill 13, MCF10A rerep 16µM*, IL1B secr inh 21, SW480 rereplic -3% and Vif-APOBEC3G blk 0%.
Screening O=C(N/N=C/c1c(O)n(-c2ccccc2Cl)c(=O)c2ccccc12)C1COc2ccccc2O1 (configuration not stated) returned Vif-A3F inh inconclusive, Giardia kill 18, MCF10A rerep 21µM*, IL1B secr inh 51, SW480 rereplic inconclusive and Vif-APOBEC3G blk inconclusive.
Screening COC(=O)c1sc2cccc(F)c2c1S(=O)(=O)Nc1ccc(N(C)C)cc1 returned Vif-A3F inh -2% and Vif-APOBEC3G blk 1%.
Screening C=CCOc1ccccc1CNc1cccc(F)c1 returned Vif-A3F inh -11%, Giardia kill 16, MCF10A rerep -2%, IL1B secr inh -5, SW480 rereplic inconclusive and Vif-APOBEC3G blk -15%.
For Cc1ccc(C)c(NC(=O)CN(C)S(=O)(=O)c2cccc3nsnc23)c1 the results were Vif-A3F inh 6% and Vif-APOBEC3G blk 2%.
For Cc1ccc(-c2noc(CCC(=O)NCCCN3CCN(c4cccc(Cl)c4)CC3)n2)cc1 the results were Vif-A3F inh -5%, Giardia kill 5, MCF10A rerep inconclusive, IL1B secr inh -67*, SW480 rereplic inconclusive and Vif-APOBEC3G blk -22%.
For CC(=O)Nc1ccc(CC(=O)NCCC(c2ccccc2)c2ccccc2)cc1 the results were Vif-A3F inh -10%, Giardia kill -19, MCF10A rerep inconclusive, IL1B secr inh 1, SW480 rereplic 21µM* and Vif-APOBEC3G blk inconclusive.
O=c1c2sc3ccccc3c2n(Cc2cccc(F)c2)c(=O)n1CCc1ccccc1 was read as Vif-A3F inh -5% and Vif-APOBEC3G blk 0%.
`O=C(OCc1ccco1)c1cccnc1` gave Vif-A3F inh 1%, Giardia kill -16, MCF10A rerep 13µM*, IL1B secr inh 12, SW480 rereplic inconclusive and Vif-APOBEC3G blk 1%.
`Clc1ccc(-c2nnc3sc(-c4ccc(Br)o4)nn23)c(Cl)c1` gave Vif-A3F inh inconclusive, Giardia kill 34, MCF10A rerep 9.2µM*, IL1B secr inh 5, SW480 rereplic 3% and Vif-APOBEC3G blk inconclusive.
Screening COc1ccccc1OCC(O)Cn1c(=N)n(Cc2ccccc2)c2ccccc21 (configuration not stated) returned Vif-A3F inh -7%, Giardia kill 3, MCF10A rerep inconclusive, IL1B secr inh -73*, SW480 rereplic inconclusive and Vif-APOBEC3G blk 2%.
For O=c1[nH]c(/C=C/c2ccccc2Cl)nc2ccccc12 the results were Vif-A3F inh -20%, Giardia kill -20, MCF10A rerep 16%, IL1B secr inh -3, SW480 rereplic 18µM* and Vif-APOBEC3G blk inconclusive.
Clc1ccc(-c2nc3cnccn3c2NC2CCCC2)cc1 was read as Vif-A3F inh -14%, Giardia kill 21, MCF10A rerep 21µM*, IL1B secr inh 27, SW480 rereplic 23µM* and Vif-APOBEC3G blk -10%.
For O=C(Cn1c(SCCOc2ccccc2Cl)nc2ccccc21)N1CCOCC1 the results were Vif-A3F inh 2% and Vif-APOBEC3G blk -4%.
`COc1ccccc1CNc1nc(NCc2ccccc2)nc2ccsc12` gave IL1B secr inh -100* and Vif-APOBEC3G blk -27%.
O=c1[nH]c2cc3c(cc2cc1C(c1nnnn1C1CCCC1)N1CCCc2ccccc21)OCCO3 (configuration not stated) was read as Vif-A3F inh 1%, Giardia kill -18, MCF10A rerep 3%, IL1B secr inh 1, SW480 rereplic 0% and Vif-APOBEC3G blk 0%.
Screening O=c1ccc(-c2ccccc2)nn1Cc1c(F)cccc1Cl returned Vif-A3F inh 6% and Vif-APOBEC3G blk -2%.
CCOC(=O)N1CCC(Nc2nc3ccccc3nc2NS(=O)(=O)c2ccc(Cl)cc2)CC1 was read as Vif-A3F inh 32µM*, Giardia kill 12, MCF10A rerep 0%, IL1B secr inh 28, SW480 rereplic 9% and Vif-APOBEC3G blk -2%.
`O=C(NC1CCCCC1)c1ccc2c(c1)N(Cc1ccc(Cl)cc1)C(=O)c1ccccc1S2(=O)=O` gave Vif-A3F inh -12% and Vif-APOBEC3G blk -1%.
Screening Cc1sc(NC(=O)c2cc(-c3ccc(Cl)cc3)nc3ccccc23)c(C(N)=O)c1C returned Vif-A3F inh inconclusive, Giardia kill 12, MCF10A rerep 18µM*, IL1B secr inh 7, SW480 rereplic inconclusive and Vif-APOBEC3G blk -6%.
Screening CC(=O)Nc1ccc(C(=O)Nc2ccc3c(c2)N(C2CCCC2)C(=O)c2ccccc2S3)cc1 returned Vif-A3F inh -7% and Vif-APOBEC3G blk 0%.
For Cc1ccc(C)c(Sc2ccc(NC(=O)CCN3C(=O)NC4(CCCC4)C3=O)cc2)c1 the results were Vif-A3F inh -13%, Giardia kill 4, MCF10A rerep 23µM*, IL1B secr inh 0, SW480 rereplic 6% and Vif-APOBEC3G blk -13%.
COC(=O)[C@]12CCCCC=C1N(CCC1=CCCCC1)C(=O)[C@H](CC(=O)NCCc1ccccc1OC)C2 was read as IL1B secr inh -52*.
